# Screening results: PubChem, National Center for Advancing Translational Sciences (NCATS)
# Many of the other results were omitted from the sample, so hits are more common in it than they were.
# KDM4E inh – blocks human JMJD2E demethylase activity; hit rate 1.6% among 230,000; AID 2147; B2RXH2; JMJD2E catalytic domain, FDH-coupled NADH fluorescence (FDH is formaldehyde dehydrogenase); Potency, µM (series often up to 57.1 µM), for inactives: at the highest dose activity change, negative = inhibition, hits mostly inhibitors; active = well fitted inhibition curve with a large enough effect, not every such curve was filed as active; inconclusive = small, poorly fitted or top-dose-only effect, or another doubt; inactive = no such curve, though single readings can be large or run the other way;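 note: 0% = wells with enzyme and -100% = buffer wells without enzyme; nearly all actives have a fitted effect of over 50% in size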
# RECQ1 helicase – blocks DNA unwinding by human RECQ1. RECQ1 DNA unwinding, red fluorescence kinetic read. Potency, µM (series often up to 57.3 µM), inactives show at the top dose activity, negative = inhibition, actives largely listed as inhibitors. hit rate 0.54% among 240,000;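 note: plate controls were vehicle for no effect and no enzyme for full effect; nearly all actives have a fitted effect of over 30% in size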
# Target sequence (P46063 whole entry, looked up): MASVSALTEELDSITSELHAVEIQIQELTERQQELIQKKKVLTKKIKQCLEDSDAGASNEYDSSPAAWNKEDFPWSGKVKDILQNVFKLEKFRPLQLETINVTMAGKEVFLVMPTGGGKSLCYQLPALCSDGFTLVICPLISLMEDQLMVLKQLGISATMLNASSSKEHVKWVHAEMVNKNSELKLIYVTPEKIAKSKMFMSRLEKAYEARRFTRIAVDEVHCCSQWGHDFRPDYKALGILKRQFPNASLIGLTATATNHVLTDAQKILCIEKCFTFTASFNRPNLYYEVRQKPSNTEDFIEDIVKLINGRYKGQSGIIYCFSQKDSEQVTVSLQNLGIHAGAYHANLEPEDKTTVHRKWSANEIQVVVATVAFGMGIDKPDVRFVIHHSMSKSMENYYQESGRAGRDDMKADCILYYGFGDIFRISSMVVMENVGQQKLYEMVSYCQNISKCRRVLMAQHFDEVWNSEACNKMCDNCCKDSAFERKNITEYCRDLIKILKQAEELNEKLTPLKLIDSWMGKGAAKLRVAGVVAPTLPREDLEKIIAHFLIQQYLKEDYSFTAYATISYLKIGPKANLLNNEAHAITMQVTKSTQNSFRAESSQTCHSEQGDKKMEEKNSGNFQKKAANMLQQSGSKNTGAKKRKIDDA
#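 50 nM RECQ1T1 preincubated 15 min with compound in Tris pH 8.0 buffer with MgCl2, DTT, Tween-20 and 2.5 ug/ml poly(dI-dC); started with 200 nM TAMRA/BHQ-2 forked duplex and 2 mM ATP. Unwinding read as fluorescence (525/598 nm), two reads 2 h apart.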
# GCN5L2 inh – blocks human GCN5L2 histone acetyltransferase; GCN5L2 HAT assay, ThioGlo1 CoA-SH fluorescence; Potency, µM (highest dose often 58.9 µM), for the others: at the top dose activity change, negative = inhibition, actives largely listed as inhibitors; hit rate 0.21% among 390,000
#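 Fluorescence readout, Ex340nm/Em540nm: ThioGlo1 (50uM final) reacts with free CoA thiol released as 20nM GCN5L2 acetylates H3(1-25) peptide (75uM) using acetyl-CoA (70uM). Compound and enzyme sat 15 min beforehand; 20 min room-temperature reaction.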
# TDP1 inh – TDP1 (human) enzyme inhibition. hit rate 0.28% among 350,000. Q9NUW8. recombinant TDP1, AlphaScreen DNA substrate cleavage. Potency, µM (titrated, usually from 130 µM), for the others: at the top dose activity change, negative = inhibition, hits mostly inhibitors; note: nearly all actives have a fitted effect of over 40% in size
#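 Signal: AlphaScreen proximity between streptavidin donor and anti-FITC acceptor beads on intact substrate. Reaction: Tdp1 1 nM, substrate 15 nM final, 5 min RT after 15 min compound preincubation.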
# BLM helicase inh – inhibitors of human Bloom syndrome helicase BLM; P54132; recombinant BLM DNA unwinding, fluorescence dequenching; Potency, µM (doses to about 56.1 µM), without a hit: at the top dose activity change, negative = inhibition, most hits filed as inhibitors; hit rate 0.2% among 350,000;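 note: plate controls were vehicle for no effect and no enzyme for full effect; nearly all actives have a fitted effect of over 35% in size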
# APEX1 inh – blocks human APE1 abasic DNA cleavage | AID 2517 | hit rate 0.35% among 350,000 | P27695 | Potency, µM (top dose mostly 65.8 µM), for inactives: top-dose activity change, negative = inhibition, hits mostly inhibitors | recombinant APE1, TAMRA/BHQ-2 abasic DNA cleavage fluorescence;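 note: plate controls were vehicle for no effect and reference inhibitor for full effect; nearly all actives have a fitted effect of over 55% in size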
#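 0.75 nM APE1 + cpd, 15 min RT; start w/ 50 nM TAMRA/BHQ-2 THF-abasic dsDNA; kinetic fluor 525/598 nm ×3 reads @60 s; Δ(read3−read1); normalized to DMSO and NSC13755 control wells.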
# * marks the source's active call; other numbers are inactive results; i = inactive; ? = inconclusive; / = not tested or not shown; ! = not confirmed by another sample; [ ] = remark or other dose. Unless noted, calls come from the whole dose curve; as a rule, active = well fitted curve in the direction sought with a large enough effect; inconclusive = small, poorly fitted or top-dose-only effect, or another doubt; inactive = no such curve, though single readings can be large; an effect the other way counts as inactive or inconclusive. Unless noted, % is set by controls: 0 for no effect and ±100 for the full control effect; potency is the fitted concentration of half-maximal effect.
SMILES,KDM4E inh,RECQ1 helicase,GCN5L2 inh,TDP1 inh,BLM helicase inh,APEX1 inh
Nc1ccc([As](=O)(O)O)cc1,13µM*,12%,-14%,-10%,-2%,-1%
CC(=O)OCC1=C[C@H]2[C@@H]3C(C)(C)[C@]3(OC(=O)Cc3ccccc3)C[C@@H](C)[C@]2(O)[C@@H]2C=C(C)C(=O)[C@@]2(O)C1,/,14%,0%,8%,1%,10%
[Cd+2].[Cl-].[Cl-],/,35µM*,/,3%,/,0.79µM*
COc1cc(/C=C2\C(=O)NC(=O)N(c3ccccc3)C2=O)c([N+](=O)[O-])cc1OC,65%,15%,2%,5%,-3%,-4%
CC1(C)Cc2c(sc3nc4n(-c5ccccc5)c(=O)c(CCC(=O)O)nn4c(=O)c23)CO1,32µM*,-6%,0%,10%,-6%,0%
O=C1OC(=O)C2C3CCC(O3)C12 (configuration not stated),22µM*!,-7%,5%,?,2%,-10%
CC/C(CC(c1ccccc1)c1c(O)c2ccccc2oc1=O)=N\NC(N)=S (configuration not stated),?,-4%,-3%,-13%,-6%,25µM*
Clc1ccc(CS[C@@H](Cn2ccnc2)c2ccc(Cl)cc2Cl)cc1,-5%[25.5 µM],i,13µM*,22%[21 µM],1%[21.4 µM],/
CCn1ccnc1CN1CCCC(C(=O)c2cccc(C(F)(F)F)c2)C1 (configuration not stated),4%,i,0%,5%,-3%,1%
NC(=O)OCCCc1ccccc1,/,/,25%,6%,5%,/
CCOC(=O)CC(NC(=O)C(Cc1ccc(N(CCCl)CCCl)cc1)NC(C)=O)C(=O)OCC (configuration not stated),10µM*,3%,-8%,-14%,-9%,19%
CSc1ncc(/C=C2/C(=O)NC(=O)N(C3CCCCC3)C2=O)cn1,22µM*,-4%,-2%,-3%,-4%,-7%
CCCCCCCCCC[n+]1cccc([C@@H]2CCCN2C)c1,/,-14%,8.9µM*,2%,-8%,12%
CCCOc1ccc(N2C(=O)CC(N3CC=C(c4ccccc4)CC3)C2=O)cc1 (configuration not stated),-9%,-1%,2%,3%,-8%,3%
Cc1ccc(-c2cc(-c3ccc(C)cc3)[n+](-c3ccc(C(=O)O)cc3)c(-c3ccc(C)cc3)c2)cc1,/,/,-2%,4%,/,58%
CCCCC(=O)N/N=C/c1c(O)n(CCc2ccc(OC)c(OC)c2)c(=O)[nH]c1=O,22µM*,-2%,-1%,11%,3%,-2%
CC(C)(Cl)Cl,/,-7%,/,3%,/,1%
O=C1NC(=S)N(c2ccc(F)cc2)C(=O)/C1=C\c1ccoc1,?,32µM*,?,/,-17%,?
Cc1ccc(N2C(=O)NC(=O)/C(=C/c3ccc(-c4ccc(C(=O)O)c(Cl)c4)o3)C2=O)cc1,?,i,?,20µM*,-1%,?
COc1ccc(Cc2c(O)[nH]c(=S)[nH]c2=O)cc1,/,/,6.3µM*,5%,-2%,-1%
CCOP(=S)(OCC)Oc1ccc([N+](=O)[O-])cc1,/,-9%,/,1%,/,-3%
F[Si-2](F)(F)(F)(F)F,/,/,?,0%,-15%,/
CCOC(=O)/C=C(C)/C=C/CC(C)CCCC(C)C (configuration not stated),/,/,1%,/,-6%,/
CCCN1CCCC2Cc3[nH]ncc3CC21 (configuration not stated),-2%,-1%,/,0.28µM*!,4%,-3%
CCn1nc(-c2ccccc2)nc2c(=O)n(C)c(=O)nc1-2,28µM*,-25%,?,5%,1.4µM*,?
SMILES,KDM4E inh,RECQ1 helicase,GCN5L2 inh,TDP1 inh,BLM helicase inh,APEX1 inh
C=C(C)C(=O)OCC1CO1 (configuration not stated),/,3%,/,15%,/,-3%
COC1CCCCC1NCCc1ccccc1 (configuration not stated),16µM*,-9%,3%,8%,-2%,7%
Cc1[nH]c2ccccc2c1P(=S)(c1ccccc1)c1ccccc1,/,/,/,0%,/,/
NC(=O)c1ccc(OCC(O)CN2CC=C(c3ccc(F)cc3)CC2)cc1 (configuration not stated),3%,38%,?,6%[56.1 µM],/,1%
Cc1ccccc1CN1CCN(c2ccc(Cl)cc2)CC1,22µM*,2%,-3%,0%,-2%,3%
CN1/C(=C\C=C\C2=[N+](C)c3ccc4ccccc4c3C2(C)C)C(C)(C)c2ccccc21,-1%,28µM*,-21%,12%,32µM*,28µM*
NC1CCCC[C@@H]1N (some centres not stated),/,-9%,49%,13%,-1%,10%
COc1ccc(OC)c(N2C(=O)NC(=O)/C(=C/c3ccc([N+](=O)[O-])s3)C2=O)c1,25µM*,26%,-30%,3%,10µM*,?
COc1ccc(-c2nc3ccccc3c(=O)n2-c2ccc(OC)cc2)cc1,3%,i,-4%,4%,-6%,24%
CN(C(=O)Cc1ccc(Cl)c(Cl)c1)C(CN1CCCC1)c1cccc(N=C=S)c1 (configuration not stated),/,-3%,3%,16%,/,4%
[Cl][In]([Cl])[Cl],/,-6%,-16%,0.5µM*,-3%,0%
O=C(O)CC1OCC=C2CN3CCC45c6ccccc6NC4C1C2CC35 (configuration not stated),-10%,-1%,2%,/,-2%,-2%
NC1CCCCC1N (configuration not stated),/,-10%,20%,2%,-5%,-2%
[Cl-].[Cl-].[Hg+2],/,-9%,0.14µM*,35µM*,-7%,/
[Hg+][c]1ccccc1,/,/,0.45µM*,11%,3%,/
COC(=O)[C@]1(C)CC[C@@]2(C)CC[C@@]3(C)C4=CC=C5C(=CC(=O)C(O)=C5C)[C@@]4(C)CC[C@@]3(C)C2C1 (some centres not stated),?,-6%,-17%,9%[12.3 µM],-4%,4%
CC(=O)Oc1ccc(Cl)c2cccnc12,18µM*,7%,-9%,18%,1%,3%
C[C@@H]1C[C@@H]2[C@H]([C@H]3C=C(COC(=O)c4ccccc4)[C@@H](O)[C@]4(O)[C@@H](O)C(OC(=O)c5ccccc5)=C[C@@]14C3=O)C2(C)C,/,-19%,18%,9%,-12%,-6%
